# Most compounds without a hit are left out; they make up all but 5.7% or so of the library.
# NADH coupling – inhibitors of PK/LDH coupling enzymes, profiling panel, artefact control, biochemical, MLSMR library; coupled PK/LDH NADH assays, four targets; IC50, µM (series often up to 10 µM), for inactives: top-dose inhibition; hit rate 0.02% among 65,000;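 active = single-dose screening hits from any of four coupled enzyme assays that gave an IC50 when retested across doses; inconclusive = no clear call, values can overlap the other calls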;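 note: the DPM-DC format reads NADH fluorescence rather than 340 nm absorbance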
# DUSP1 inh – MKP-1 phosphatase inhibitors, primary screen, biochemical, in vitro. Dual specificity protein phosphatase 1 (Homo sapiens), P28562. recombinant MKP-1, OMFP hydrolysis fluorescence. inhibition, %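 (compounds tested at a single concentration somewhere between 10 and 100 µM)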. hit rate 0.15% among 65,000;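 active = inhibition above about 50%, limit read from the data; inconclusive = inhibition over screen mean plus 3 SD, below that limit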;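 note: 0% = DMSO max control wells and 100% = wells with enzyme stopped by NaOH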
# Target sequence (P28562 whole entry, looked up): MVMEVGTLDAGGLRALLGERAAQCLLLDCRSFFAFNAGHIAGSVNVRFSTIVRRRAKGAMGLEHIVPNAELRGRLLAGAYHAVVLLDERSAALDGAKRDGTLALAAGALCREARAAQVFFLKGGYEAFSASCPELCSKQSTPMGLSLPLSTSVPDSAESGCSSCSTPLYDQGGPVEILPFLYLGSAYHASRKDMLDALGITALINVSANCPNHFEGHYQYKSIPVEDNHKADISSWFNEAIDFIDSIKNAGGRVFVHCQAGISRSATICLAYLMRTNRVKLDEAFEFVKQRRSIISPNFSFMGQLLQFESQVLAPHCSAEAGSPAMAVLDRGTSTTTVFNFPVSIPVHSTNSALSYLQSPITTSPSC
# Abs 340nm – compound light absorbance at 340 nm, profiling panel, artefact control, biochemical, MLSMR library, data from PS, PMK, MK assays. compound absorbance at 340 nm, fold over control. fold change at 10 µM. 65,000 tested, under 10 active;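 active = at 10 µM dose, initial 340 nm absorbance at least 2 fold that of control wells; inactive = change under 2 fold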;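 note: initial absorbance extrapolated from kinetic A340 decline of NADH oxidation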
# Hsp90 inh – tumor Hsp90 inhibitors, primary screen, cell lysate, fluorescence polarization, NCI-N417 lysate; hit rate 0.35% among 64,000; AID 429, 2006; Cy3B-geldanamycin FP displacement; Heat shock protein HSP 90-alpha (Homo sapiens), P07900; inhibition, % at 30 µM;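 active = inhibition above 50%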;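 note: 0% = tracer plus lysate wells and 100% = tracer alone without lysate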
# Autofluor 339 – intrinsic fluorescence of library compounds, ex339/em460 – biochemical, MLSMR library, data from DPM-DC assay, artefact control, profiling panel. compound autofluorescence, ex339/em460 nm, NADH buffer; hits give high values; 1 = no-compound wells, NADH background. fluorescence fold increase at 10 µM. hit rate 5.5% among 65,000. AID 709, 2007;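 active = at 10 µM, mean starting fluorescence two-fold or more over control wells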;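 note: signal is the first read of a kinetic run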
# Cdc25B inh – inhibitors of Cdc25B phosphatase catalytic domain, primary screen, biochemical, OMFP fluorescence | M-phase inducer phosphatase 2 (Homo sapiens), P30305 | hit rate 0.1% among 65,000 | inhibition, %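 (compounds tested at 10 µM final in the well)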 | AID 368, 2006 | recombinant Cdc25B, OMFP fluorescence Ex485/Em525; in the data active = inhibition above about 50%
# * marks the source's active call; other numbers are inactive results; ? = inconclusive; . = no result shown.
SMILES,NADH coupling,DUSP1 inh,Abs 340nm,Hsp90 inh,Autofluor 339,Cdc25B inh
CCOC(=O)c1c(NC(=O)c2noc3c2CCCC3)sc2c1CCCC2,11%,6,1,-7,1.2,-5
C[C@@H](NC(=O)/C(C#N)=C/c1ccc(O)c(O)c1)c1ccccc1,.,.,.,77*,.,.
CC(CCc1ccc(O)cc1)NCCc1ccc(O)c(O)c1 (configuration not stated),.,.,.,61*,.,.
COCc1cc(C)n(CC(=O)Nc2ccccc2C(=O)OC)c(=O)c1C#N,12%,-14,1.1,-8,2.8*,5
CCOC(=O)c1c(NC(=O)c2nn(CC)cc2Br)sc2c1CCCCC2,0%,-6,1.1,-21,3.6*,-11
COc1cc(CNc2ccc(N3CCOCC3)c(C(=O)O)c2)ccc1OCC(N)=O,7%,0,0.99,-1,2.3*,-1
CCCOc1ccccc1C1NC(=O)NC(C)=C1C(=O)OCCOCC (configuration not stated),2%,14,0.99,0,1.1,6
O=C(NC1CCCCC1)c1cc(-c2ccco2)on1,6%,6,0.98,-2,1.1,-16
COc1cccc(CNC(=O)C2CCCN(S(C)(=O)=O)C2)c1 (configuration not stated),3%,-9,1,-3,1.1,-7
CC(NC(=O)Cc1ccc(F)cc1)C(c1cccs1)N1CCN(C)CC1 (configuration not stated),6%,3,1,-2,1,-8
Cc1csc(N(C)C(=O)CSc2nnc(COc3cccc4ccccc34)o2)n1,4%,25,1,0,1.1,-2
O=c1c2c(nc3c(-c4ccc(Cl)cc4)c[nH]n13)CCCC2,1%,-16,1,2,4.1*,0
OCCN1CCN(c2nc(-c3ccccc3)nc3c2oc2ccccc23)CC1,10%,0,1,-4,1.1,-14
Cc1onc(-c2ccccc2Cl)c1C(=O)N1CCc2ccccc21,2%,-6,0.98,-2,1,0
Cc1ccc2cc(CN(CCO)Cc3nnnn3Cc3ccc(F)cc3)c(=O)[nH]c2c1,6%,13,1,-8,1.1,7
CC1CCN(C(=O)CSc2ccc3nnc(-c4ccccc4)n3n2)CC1,5%,14,0.99,-2,2.2*,-13
CCOC(=O)c1sc2nc(N3CCCC3)c3c(c2c1N)CC(C)(C)OC3,2%,-5,1,-21,3*,-3
Cc1c(-c2ccccc2)nc(N)c(C#N)c1-c1ccco1,7%,-11,1.1,1,2.6*,3
CCOc1cc(CNc2ccc3[nH]c(=O)[nH]c3c2)ccc1OCC(=O)NC(C)(C)C,7%,6,1.1,36,3.8*,6
COC(=O)C1=C(C)NC(C)=C(C(=O)OC)C1c1ccc(OC(=O)c2ccco2)cc1,4%,-6,1.1,-7,1.5,-5
O=C(Nc1ccc(N2C(=O)C3C4C=CC(C4)C3C2=O)cc1)Nc1cccnc1 (configuration not stated),11%,-5,0.96,2,0.98,-16
CCN(CC)CCNC(=O)c1sc2nc(-c3ccccc3)cn2c1C,6%,4,1,-2,1.1,-16
COc1ccc2[nH]c(=O)c(CN(CCCN(C)C)C(=O)Nc3ccc(F)cc3)cc2c1,6%,18,1.1,0,2.7*,-10
COc1c(F)c(F)c(C(=O)Nc2ccc3oc(-c4ccncc4)nc3c2)c(F)c1F,2%,11,1.1,-21,1.6,-1
CCOC(=O)c1c(C)oc2c1c(C=NCC1CCCO1)c(O)c1ccccc12 (configuration not stated),5%,35,1.1,64*,1.1,28
SMILES,NADH coupling,DUSP1 inh,Abs 340nm,Hsp90 inh,Autofluor 339,Cdc25B inh
CN1c2ccccc2-c2nc3ccccc3n2C1c1ccncc1 (configuration not stated),5%,-18,1.1,-2,1.9,0
CCC(C)NC(=O)c1cnn2c(C)c3c(nc12)CCCC3 (configuration not stated),11%,0,1,0,4.9*,-5
Cc1c(NC(=O)C(C)N2CC(C)OC(C)C2)c(=O)n(-c2ccccc2)n1C (configuration not stated),5%,8,0.99,-4,1.1,-2
CCOc1ccc(C(C)(C)C)cc1S(=O)(=O)N1CC(C)OC(C)C1 (configuration not stated),4%,6,0.99,-1,1.1,-10
COC(=O)c1ccc2ccn(CC(=O)NC(C)C)c2c1,4%,-4,1.1,-4,2.1*,3
CCOc1ccc2[nH]c3c(N4CCN(c5ccccn5)CC4)ncnc3c2c1,3%,-17,1,3,2.7*,-2
Cc1cccn2c(=O)c3cc(C#N)c(=O)n(Cc4cccnc4)c3nc12,5%,27,1,-7,3.8*,6
CC(=O)c1c(C(C)=O)c(C)n(NC(=O)c2ccncc2)c1C,3%,-13,1,-5,1.1,-35
COc1ccc(C2OC(=O)CC2C(=O)NC2CCCCCC2)cc1OC (configuration not stated),4%,6,0.98,-4,1,-2
O=C1N=C(c2ccccc2)C(c2ccccc2)N1 (configuration not stated),5%,7,1.1,.,2.2*,-2
Oc1ccc(N=Cc2ccc(-c3cccs3)s2)cc1,9%,-16,1.1,13,2.2*,-3
Cc1cc(-c2nnc3n2CCCCC3)c(C)n1-c1ccccc1,5%,0,1,0,1.1,-2
Cc1nc(NCCO)c(C#N)c2c1COC(C)(C)C2,2%,-18,1.1,-3,2,-39
CC(C)(C)c1cc(=O)n2c(C#N)c(C#N)nc2[nH]1,7%,19,1.1,1,5*,-3
CCN(CC)C(=O)C1CCN(Cc2ccc(Br)cc2)CC1,8%,13,1.1,-1,2.7*,1
O=c1c2c(nc3c(-c4cccc5ccccc45)c[nH]n13)CCC2,8%,9,1.1,-4,3.6*,1
COc1ccc(C(=O)CCC(=O)N2CCN(c3ccc(N4CCOCC4)nn3)CC2)cc1,2%,-3,1,-3,2.1*,-7
CCOC(=O)c1sc(=S)n(-c2ccc(F)c(F)c2)c1N,3%,-6,1.1,4,1,-19
CCOC(=O)CSc1nc2ccc(N3CCOCC3)cc2c(=O)n1Cc1ccc2c(c1)OCO2,6%,29,1,0,2.3*,-11
COC(=O)Cn1c(CCC(=O)O)ccc1-c1ccccc1,0%,3,1,-3,2.2*,0

# Screens (PubChem BioAssay)
